Assay [1] in a line: viability loss with induced miR-34 in A549 – imaging, A549 dox-inducible miR-34, nuclei and caspase counts, primary screen (AID 1347080;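 active = compounds whose cell count with miR-34 switched on is under 0.7 times the count with it off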). The settings on record: A549 miR-34 inducible, Hoechst nuclei count, 48 h.
A short description of assay [2]: MELAS cybrid and Rieske KO viability enhancers – cell-based, MELAS cybrids, Rieske KO mouse fibroblasts, CellTiter-Glo, primary screen (AID 1508586).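 Also: z relative to plate mean and SD of compound and empty wells.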 The settings on record: low glucose.
Setting [3] is: stronger effect = lower value, cell number ratio, induced over uninduced.
[4] abbreviates: measured here: relative caspase fold change +Dox/-Dox.
Setting [5] is: measured here: total cells with miR-34 induction, stronger effect = lower value.
The mark [6] stands for this setting: measured here: total cells without miR-34 induction.
[7] abbreviates: MELAS cybrid survival, CellTiter-Glo 48 h, stronger effect = higher value.
[8] abbreviates: Rieske KO mouse fibroblast survival, CellTiter-Glo 72 h.

The structures appear in SMILES notation. Calls of active or inactive are those of the source.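 The calls were made as follows, unless noted: active = mean z-score across replicates of 1.96 or higher in either the MELAS or the Rieske mutant cell line; inactive = the rest.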
Also: test concentration not given here.

As for `COc1ccc(-c2ccc3c(N4CCOCC4C)nc(N4CCOCC4C)nc3n2)cc1CO` (stereo not drawn), the fold change in assay [1] (setting [3]) was 0.853 (inactive); in assay [1] (setting [4]) it was 1.28. Further, the cell count in assay [1] (setting [5]) worked out at 2360; in assay [1] (setting [6]), 2770. The results for the z-score in assay [2] (setting [7]) and in assay [2] (setting [8]) were 5.74 (active) and -3.07, respectively.

With `CC[C@]1(O)C[C@H]2CN(CCc3c([nH]c4ccccc34)[C@@](C(=O)OC)(c3cc4c(cc3OC)N(C)[C@@H]3C45CCN4CC=C[C@@](CC)(C(OC(C)=O)[C@]3(O)C(=O)OC)[C@H]45)C2)C1` (stereo partly drawn), the figures for the fold change in assay [1] (setting [3]) and in assay [1] (setting [4]) were 1.18 (inactive) and 0.78, respectively. The values for the cell count in assay [1] (setting [5]) and in assay [1] (setting [6]) were 1480 and 1260, respectively. Further, the values for the z-score in assay [2] (setting [7]) and in assay [2] (setting [8]) were 0.649 (inactive) and -0.168, respectively.

As for `CC(C)Oc1ccc(-c2cnc3c(-c4ccnc5ccccc45)cnn3c2)cc1`, the fold change is 0.806 (inactive) in assay [1] (setting [3]) and 0.45 in assay [1] (setting [4]). In addition, the cell count was determined as 5470 in assay [1] (setting [5]) and 6780 in assay [1] (setting [6]). Further, the z-score was -0.164 (inactive) in assay [2] (setting [7]) and 0.555 in assay [2] (setting [8]).

With `CC1=C(CC(=O)O)c2cc(F)ccc2C1=Cc1ccc(S(C)=O)cc1` (stereo not drawn), the fold change is 0.878 (inactive) in assay [1] (setting [3]) and 0.667 in assay [1] (setting [4]). Moreover, the cell count in assay [1] (setting [5]) stood at 7920; in assay [1] (setting [6]), 9010. Also, the z-score in assay [2] (setting [7]) is -0.193 (inactive); in assay [2] (setting [8]), 0.691.

Take `CN(C)Cc1ccc(S(=O)(=O)n2ccc(C=CC(=O)NO)c2)cc1`: the fold change in assay [1] (setting [3]) is 0.784 (inactive); in assay [1] (setting [4]) it was 0.443. Also, the cell count came out at 1500 in assay [1] (setting [5]) and 1910 in assay [1] (setting [6]). In addition, the z-score in assay [2] (setting [7]) was -0.566 (inactive); in assay [2] (setting [8]), -0.298.

Consider `CN1[C@@H]2CC[C@@H]1CC(OC(=O)C(O)c1ccccc1)C2` (stereo partly drawn), for which the fold change is 0.924 (inactive) in assay [1] (setting [3]) and 0.78 in assay [1] (setting [4]). The cell count is 8330 in assay [1] (setting [5]) and 9020 in assay [1] (setting [6]). Further, the results for the z-score in assay [2] (setting [7]) and in assay [2] (setting [8]) were -0.279 (inactive) and -0.173, respectively.

Regarding `CNCc1cc(-c2ccccc2F)n(S(=O)(=O)c2cccnc2)c1`, the figures for the fold change in assay [1] (setting [3]) and in assay [1] (setting [4]) were 0.924 (inactive) and 0.437, respectively. The cell count in assay [1] (setting [5]) is 8460; in assay [1] (setting [6]) it was 9150. In addition, the values for the z-score in assay [2] (setting [7]) and in assay [2] (setting [8]) were -0.328 (inactive) and 0.241, respectively.

For `Cc1nc(N(C)C(=O)Cc2ccc(-c3ccccn3)cc2)sc1S(N)(=O)=O`, the fold change in assay [1] (setting [3]) was 0.911 (inactive); in assay [1] (setting [4]) it was 0.414. For the same compound, the cell count in assay [1] (setting [5]) was found to be 7530; in assay [1] (setting [6]), 8270. Besides, the figures for the z-score in assay [2] (setting [7]) and in assay [2] (setting [8]) were -0.339 (inactive) and -0.561, respectively.

For `N#CC(=C1SCC(c2ccc(Cl)cc2Cl)S1)n1ccnc1` (stereo not drawn), the values for the fold change in assay [1] (setting [3]) and in assay [1] (setting [4]) were 0.898 (inactive) and 1.64, respectively. The cell count in assay [1] (setting [5]) was 8130; in assay [1] (setting [6]) it was 9050. Also, the z-score in assay [2] (setting [7]) is -0.162 (inactive); in assay [2] (setting [8]), -0.0913.

As for `CN1CCN(C(=O)c2cc3cc(Cl)ccc3[nH]2)CC1`, the fold change in assay [1] (setting [3]) is 1 (inactive); in assay [1] (setting [4]), 0.614. The cell count was 8330 in assay [1] (setting [5]) and 8310 in assay [1] (setting [6]). In addition, the z-score in assay [2] (setting [7]) was -0.282 (inactive); in assay [2] (setting [8]) it was -0.0205.

As to `O=C1CC(=O)c2c(Cl)c(Cl)c(Cl)c(Cl)c21`, the fold change was 1.01 (inactive) in assay [1] (setting [3]) and 0.472 in assay [1] (setting [4]). Also, the cell count in assay [1] (setting [5]) was found to be 8430; in assay [1] (setting [6]), 8350. The z-score is -0.354 (inactive) in assay [2] (setting [7]) and -0.295 in assay [2] (setting [8]).

On to `CCOc1cc(C(CS(C)(=O)=O)N2C(=O)c3cccc(NC(C)=O)c3C2=O)ccc1OC` (stereo not drawn), for which the fold change is 0.919 (inactive) in assay [1] (setting [3]) and 0.498 in assay [1] (setting [4]). Also, the values for the cell count in assay [1] (setting [5]) and in assay [1] (setting [6]) were 8660 and 9420, respectively. Moreover, the z-score is -0.371 (inactive) in assay [2] (setting [7]) and -0.546 in assay [2] (setting [8]).

On to `Cn1ncnc1C1c2n[nH]c(=O)c3cc(F)cc(c23)NC1c1ccc(F)cc1` (stereo not drawn), for which the values for the fold change in assay [1] (setting [3]) and in assay [1] (setting [4]) were 0.895 (inactive) and 1.04, respectively. The cell count in assay [1] (setting [5]) stood at 2740; in assay [1] (setting [6]), 3060. The z-score in assay [2] (setting [7]) was -0.229 (inactive); in assay [2] (setting [8]) it was -0.124.

`O=C(C=Cc1ccc(O)cc1)c1ccc(O)cc1O`: the fold change in assay [1] (setting [3]) was 0.99 (inactive); in assay [1] (setting [4]), 0.784. Moreover, the cell count in assay [1] (setting [5]) is 8890; in assay [1] (setting [6]), 8980. Moreover, the z-score in assay [2] (setting [7]) is -0.337 (inactive); in assay [2] (setting [8]), 0.414.

`CC#CCn1c(N2CCCC(N)C2)nc2c1c(=O)n(Cc1nc(C)c3ccccc3n1)c(=O)n2C` (stereo not drawn): the fold change in assay [1] (setting [3]) is 0.91 (inactive); in assay [1] (setting [4]) it was 0.676. Further, the cell count in assay [1] (setting [5]) stood at 9950; in assay [1] (setting [6]) it was 10900. In addition, the values for the z-score in assay [2] (setting [7]) and in assay [2] (setting [8]) were -0.379 (inactive) and 0.539, respectively.

`CNc1nc(Nc2cnn(C3CCN(C4COC4)CC3F)c2Cl)ncc1C(F)(F)F` (stereo not drawn): the fold change in assay [1] (setting [3]) was 0.967 (inactive); in assay [1] (setting [4]), 0.45. In addition, the cell count in assay [1] (setting [5]) came out at 8480; in assay [1] (setting [6]) it was 8760. Besides, the z-score is -0.354 (inactive) in assay [2] (setting [7]) and 0.843 in assay [2] (setting [8]).

For the compound `COc1c(C)c(C(=O)c2ccc(N)c(C(=O)O)c2)n2ccccc12`, the fold change in assay [1] (setting [3]) is 0.908 (inactive); in assay [1] (setting [4]), 0.344. Also, the cell count turned out to be 7600 in assay [1] (setting [5]) and 8370 in assay [1] (setting [6]). Also, the z-score was 0.355 (inactive) in assay [2] (setting [7]) and -2.17 in assay [2] (setting [8]).

As to `CC(=O)C1=C(O)C=C2Oc3c(C(C)=O)c(O)c(C)c(O)c3[C@]2(C)C1=O`, the fold change in assay [1] (setting [3]) was 0.866 (inactive); in assay [1] (setting [4]), 1.11. Further, the cell count in assay [1] (setting [5]) was 5890; in assay [1] (setting [6]) it was 6800. In addition, the results for the z-score in assay [2] (setting [7]) and in assay [2] (setting [8]) were -0.25 (inactive) and 0.769, respectively.

`CCC(Nc1ncnc2nc[nH]c12)c1nc2cccc(F)c2c(=O)n1-c1ccccc1` (stereo not drawn): the figures for the fold change in assay [1] (setting [3]) and in assay [1] (setting [4]) were 0.873 (inactive) and 0.869, respectively. Also, the cell count in assay [1] (setting [5]) stood at 6860; in assay [1] (setting [6]), 7860. Further, the z-score in assay [2] (setting [7]) was -0.15 (inactive); in assay [2] (setting [8]) it was 0.351.

For the compound `C=C1C(=CC=C2CCC[C@]3(C)C(C(C)CCCC(C)(C)O)CC[C@@H]23)CC(O)CC1O` (stereo partly drawn), the results for the fold change in assay [1] (setting [3]) and in assay [1] (setting [4]) were 0.915 (inactive) and 1.06, respectively. Further, the cell count is 6550 in assay [1] (setting [5]) and 7160 in assay [1] (setting [6]). Further, the z-score in assay [2] (setting [7]) was -0.468 (inactive); in assay [2] (setting [8]), 0.543.

With `Nc1nc(Cl)nc2c1ncn2C1OC(CO)C(O)C1F` (stereo not drawn), the fold change was 1.03 (inactive) in assay [1] (setting [3]) and 0.719 in assay [1] (setting [4]). The cell count in assay [1] (setting [5]) amounted to 1700; in assay [1] (setting [6]), 1650. Also, the z-score in assay [2] (setting [7]) was 0.651 (inactive); in assay [2] (setting [8]) it was -0.114.

With `CCCN1CC(CSC)C[C@@H]2c3cccc4[nH]cc(c34)C[C@H]21` (stereo partly drawn), the fold change is 0.938 (inactive) in assay [1] (setting [3]) and 0.485 in assay [1] (setting [4]). The cell count in assay [1] (setting [5]) is 7000; in assay [1] (setting [6]), 7460. Further, the z-score is -0.0829 (inactive) in assay [2] (setting [7]) and -0.225 in assay [2] (setting [8]).

On to `COc1cc2c(cc1O)CC[C@@H]1[C@H]2CC[C@]2(C)C(O)CC[C@@H]12` (stereo partly drawn), for which the fold change in assay [1] (setting [3]) is 1.05 (inactive); in assay [1] (setting [4]), 0.703. The results for the cell count in assay [1] (setting [5]) and in assay [1] (setting [6]) were 1820 and 1740, respectively. For the same compound, the z-score in assay [2] (setting [7]) was 1.32 (inactive); in assay [2] (setting [8]), 0.434.

The values are drawn from PubChem BioAssay.
